TrxR1 substrate: is turned over as a substrate by rat TrxR1; O89049; purified TrxR1 substrate turnover, NADPH consumption readout; Potency, µM (top dose mostly 114 µM), for the others: top-dose activity change, negative = substrate turnover; 0.01% of 390,000 active; AID 588456; note: nearly all actives have a fitted effect of over 50% in size
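Rat TrxR1, dispensed at 90 nM, was prereduced with 400 uM NADPH (final) for 5 min at ~22 deg C, then incubated with compound 15 min before 400 uM selenite. A first-read NADPH fluorescence drop versus no-compound background flagged substrates.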
mIDH1 inhibitor: human IDH1 R132H inhibition. IDH1-R132H enzyme, NADPH consumption, diaphorase/resazurin fluorescence. Potency, µM (titrated, usually from 76.6 µM), for the others: top-dose activity change, negative = inhibition, hits mostly inhibitors. 0.093% of 390,000 active. AID 602179; note: nearly all actives have a fitted effect of over 65% in size
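IDH1-R132H (0.5 ug/mL dispensed) in pH 7.5 Tris buffer was preincubated 30 min with compound, then given a substrate mix of 0.016 mM NADPH and 2 mM alpha-KG for 80 min at room temperature; remaining NADPH was read by diaphorase/resazurin fluorescence.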
GLS inh: glutaminase GLS (human) inhibition; Potency, µM (series often up to 45.5 µM), inactives show at the top dose activity change, negative = inhibition, hits mostly inhibitors; GLS enzymatic activity, qHTS titration; 0.21% of 410,000 active; O94925; AID 624170
Target sequence (O94925 whole entry, looked up): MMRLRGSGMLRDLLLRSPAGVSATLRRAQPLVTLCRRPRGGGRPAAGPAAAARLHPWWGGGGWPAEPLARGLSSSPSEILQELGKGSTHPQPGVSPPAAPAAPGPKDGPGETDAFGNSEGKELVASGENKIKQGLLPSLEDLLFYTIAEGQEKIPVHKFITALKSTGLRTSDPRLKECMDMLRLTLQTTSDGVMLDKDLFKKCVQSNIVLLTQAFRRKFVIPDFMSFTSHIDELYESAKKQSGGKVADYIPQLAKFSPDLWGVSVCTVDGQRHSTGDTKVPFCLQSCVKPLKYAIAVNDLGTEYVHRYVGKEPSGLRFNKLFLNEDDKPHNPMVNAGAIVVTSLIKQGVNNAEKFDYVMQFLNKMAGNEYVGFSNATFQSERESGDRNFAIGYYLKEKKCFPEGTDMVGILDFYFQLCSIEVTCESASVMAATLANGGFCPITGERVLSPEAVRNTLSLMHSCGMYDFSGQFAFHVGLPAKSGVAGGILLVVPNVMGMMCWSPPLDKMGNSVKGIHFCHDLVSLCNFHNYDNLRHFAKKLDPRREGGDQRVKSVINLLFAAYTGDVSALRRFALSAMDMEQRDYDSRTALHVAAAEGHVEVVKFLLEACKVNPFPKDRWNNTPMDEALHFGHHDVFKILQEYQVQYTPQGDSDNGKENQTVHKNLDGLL
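Two-point fluorescence kinetic (t0, 30 min RT) for hKGA; glutamate detected via glutamate oxidase–HRP–Amplex Red. Substrate: 1 mM L-glutamine solution; buffer 45 mM KH2PO4, pH 8.2.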
rTrxR1 inhibitor: rat TrxR1 inhibition | O89049 | recombinant rTrxR1, NADPH fluorescence consumption, selenite substrate | Potency, µM (highest dose often 114 µM), for inactives: at the top dose activity change, negative = inhibition, hits mostly inhibitors | 1% of 390,000 active | AID 588453; note: nearly all actives have a fitted effect of over 65% in size
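Rat TrxR1 (90 nM in the dispensed reagent) was pre-reduced with 400 uM NADPH for 5 min at room temperature, then incubated with compound for 15 min. After 400 uM selenite was added, NADPH fluorescence (Ex 340/Em 450 nm) was followed for 8 min.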
Active calls of the source: *; ? = inconclusive; nt = no result given; ! = a repeat was not active; [ ] = remark or other dose. In the library only some 1.2% were active in any assay of this set; here they are far more common. Calls come from the whole dose curve; as a rule, active = well fitted curve in the direction sought with a large enough effect; inconclusive = small, poorly fitted or top-dose-only effect, or another doubt; inactive = no such curve, though single readings can be large; an effect the other way counts as inactive or inconclusive. % is set by controls: 0 for no effect and ±100 for the full control effect; potency is the fitted concentration of half-maximal effect.

SMILES | TrxR1 substrate | mIDH1 inhibitor | GLS inh | rTrxR1 inhibitor
CCOc1ccc(OCC(=O)Nc2nnc3n2CCS3)cc1 | 4.0%[57.1 µM] | -12.9% | 0.0% | 24.2%[57.1 µM]
COc1cccc2sc(N3CCN(C(=O)c4ccc([N+](=O)[O-])o4)CC3)nc12 | -14.8% | 7.1% | 1.3% | ?
O=C(CCl)N(c1ccccc1)C1CCCCC1 | 14.4%[57.1 µM] | 0.0% | 3.4% | 3.16µM*
Cn1cccc1C(=O)NNC(=O)COc1ccccc1F | 7.9% | -7.4% | 8.9% | 14.0%
CCOC(=O)c1[nH]c2ccc(OC)cc2c1NS(=O)(=O)c1ccc(Cl)s1 | 8.4%[57.1 µM] | 11.4% | 7.08µM* | 5.3%[57.1 µM]
Cc1ccc(S(=O)c2snnc2C)cc1 (stereo not drawn) | 5.2% | -7.9% | 0.0% | 18.0%
COc1cc(/C=C2\CCCc3c2nc2ccccc2c3C(=O)O)cc(OC)c1O | -17.5% | 10.4% | ? | ?
CC(C)(C)c1ccc(C(=O)NC(=S)NNC(=O)COc2ccccc2)cc1 | 5.2% | 1.1% | 1.1% | -7.0%
Fc1ccc(C2=CC(c3ccco3)n3ncnc3N2)cc1 (stereo not drawn) | 88.2% | 2.2% | -9.3% | ?
Cc1cc(C)c(S(=O)(=O)NCC23C=CC(O2)C2C(=O)N(c4ccccc4)C(=O)C23)c(C)c1 (stereo not drawn) | -13.4% | 6.9% | -26.7% | 14.1µM*
CC1CCN(c2oc(-c3ccc(OCc4ccccc4Cl)cc3)nc2C#N)CC1 | 44.3% | nt | nt | 24.8%
CCOC(=O)/C(=C/c1ccc(OC(=O)c2ccncc2)cc1)C(C)=O | 13.9%[57.1 µM] | 5.3% | 0.0% | 6.31µM*
CCC1CN(C(=O)Nc2ccc(C)c(F)c2)c2ccccc2S1 (stereo not drawn) | -10.7% | -7.5% | -9.0% | -9.1%
CC(C)c1ccc(Cn2cnc3c(cnn3C(C)(C)C)c2=O)cc1 | -9.5% | nt | nt | -0.5%
Cc1ccc(/C=c2\s/c(=C(/C#N)C(=O)N3CCCC3)n(Cc3ccco3)c2=O)s1 | -15.1% | -4.7% | -4.4% | 25.1µM*
CN1CCN(Cc2c(O)ccc3cc(Br)ccc23)CC1 | -4.9% | -8.5% | 6.7% | 35.5µM*
CN1[C@@H]2CCC[C@@H]1CC(NC(=O)c1nn(C)c3ccccc13)C2 (stereo partly drawn) | nt | nt | 23.3% | nt
CC(C)(C)OC(=O)N[C@@H](Cc1ccccc1)c1nnc(S(=O)(=O)Cc2cccc(F)c2)o1 | -8.6% | 2.3% | -12.6% | 0.631µM*
Cc1ccc(C2C(C(=O)c3ccco3)=C(O)C(=O)N2c2nnc(C)s2)cc1 (stereo not drawn) | -9.1% | 16.2% | 0.7% | -15.6%
Brc1cccc(C2Nc3cccc4cccc(c34)N2)c1 | 1.0% | -9.0% | -17.7% | 56.2µM*
C=C1C(=O)O[C@@H]2[C@H]3O[C@]3(C)CCC=C(C)CC[C@@H]12 | 17.9%[57.1 µM] | nt | nt | 16.8µM*!
Cc1ccc(SC2=C(N(C)C)C(=O)c3ccccc3C2=O)cc1 | -5.8% | 22.9% | 8.7% | 7.94µM*
Cc1ccc(C2C(C#N)=C(N)SC(N)=C2C#N)cc1 | -6.1% | -0.8% | 2.5% | ?
CCc1ccc(NCc2cc3cc4c(cc3n(CC(=O)Nc3ccccc3C)c2=O)OCCO4)cc1 | -3.0% | -12.0% | 11.2µM* | -16.9%
CCN1C(=O)/C(=C/C=C2\N(CC)c3cc(S(=O)(=O)N(C)C)ccc3N2c2ccccc2)SC1=S | -1.0% | 52.1µM* | -16.5% | 18.5%
SMILES | TrxR1 substrate | mIDH1 inhibitor | GLS inh | rTrxR1 inhibitor
COc1cccc(C(=O)NN2C(=O)C3C4C=CC(O4)C3C2=O)c1 (stereo not drawn) | -3.2% | -3.2% | 5.3% | 28.2µM*
Cc1cccc(C)c1NC(=O)CN(C)C(=O)c1ccccc1SCC(=O)N1CCCC1 | -5.4%[57.1 µM] | 7.3% | 0.7% | 4.1%
CC(C)(Cc1c[nH]c2ccccc12)NCC(O)COc1ccccc1C#N (stereo not drawn) | nt | nt | 21.0% | nt
Cc1ccc(NC(=O)c2cc(N3C(=O)C=CC3=O)ccc2Cl)cc1C | -2.5% | 6.0% | -6.8% | 3.16µM*
C=CCCC1CN(Cc2ccco2)S(=O)(=O)c2c(F)cccc2O1 (stereo not drawn) | -2.6% | -3.3% | -0.5% | 39.8µM*
Cc1ccc(/C=C2\SC(=S)N(/N=C/c3cc([N+](=O)[O-])ccc3O)C2=O)o1 | -14.3% | -2.7% | 16.6% | 22.4µM*
CC(C)N(C(=O)Cn1cc(SCC(=O)Nc2ccccc2F)c2ccccc21)C(C)C | 3.7% | 0.9% | 8.6% | 7.2%
c1ccc(-c2onc(-c3ccco3)c2-c2ccc3[nH]ccc3c2)cc1 | 12.2%[57.1 µM] | 17.4% | -2.5% | 28.2µM*!

Bioassay records from PubChem BioAssay.
